Hit rate of the full screen: of about 130,000 compounds, about 2,500 (1.9%) were called active. The sample holds actives, similar compounds and a random draw of the others, so the mix is not that of the screen. Unmarked numbers belong to inactive results.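 Rule for the calls: active = signal ratio slope over the read window, or its plate-corrected B-score, at least 3 SD from the plate mean, either direction; inactive = the rest.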
Each compound was assayed against ATP-sensitive inward rectifier potassium channel 1 (Homo sapiens) (UniProt P48048) (assay: Kir1.1 channel activity modulation, library screen – cell-based, thallium flux, MLSMR library, primary screen (AID 1918;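 note: B-score of the F/F0 ratio slope over 7 to 12 s after thallium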)). Details: Tet-inducible ROMK, thallium flux fluorescence; at 10 µM; actives lie on both sides.
ATP-sensitive inward rectifier potassium channel 1 (Homo sapiens), sequence (P48048 whole entry, looked up): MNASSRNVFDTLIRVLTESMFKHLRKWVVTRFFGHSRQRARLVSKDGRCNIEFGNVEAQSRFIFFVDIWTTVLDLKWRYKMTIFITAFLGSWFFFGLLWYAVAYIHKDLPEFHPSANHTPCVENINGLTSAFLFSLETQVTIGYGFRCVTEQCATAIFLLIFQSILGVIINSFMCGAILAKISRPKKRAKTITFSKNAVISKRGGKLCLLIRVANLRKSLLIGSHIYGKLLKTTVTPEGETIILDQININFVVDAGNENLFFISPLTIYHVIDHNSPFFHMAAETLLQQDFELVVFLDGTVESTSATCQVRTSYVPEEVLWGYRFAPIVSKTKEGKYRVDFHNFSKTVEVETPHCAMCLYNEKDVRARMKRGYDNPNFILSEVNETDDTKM

| Compound | B-score |
| --- | --- |
| O=C(Nc1ncccn1)c1cccs1 | 0.282 |
| Cc1cccc2cc(CN(Cc3ccc4c(c3)OCO4)Cc3nnnn3C3CCCC3)c(=O)[nH]c12 | 0.0136 |
| CCn1cc(CN2CCCC(CNS(=O)(=O)Cc3ccccc3)C2)cn1 (configuration not stated) | -1.12 |
| Cc1cc(=O)oc2c1c(C)nn2-c1ccc(Cl)cc1 | 0.108 |
| O=C1C2C3C=CC(C3)C2C(=O)N1c1ccc(-c2nc3ccccc3c(=O)o2)cc1 (configuration not stated) | -0.106 |
| CCOC(=O)C1=C(CN2CCCCCC2)NC(=O)NC1c1cccc([N+](=O)[O-])c1 (configuration not stated) | -1.02 |
| CCN(CC(=O)NCc1cccs1)S(=O)(=O)c1ccc(NC(C)=O)cc1 | -0.12 |
| CCCC(=O)NC(=S)Nc1ccc(CN2CCOCC2)cc1 | 0.069 |
| Cc1ccc(/C=C(\C#N)C(=O)Nc2cccc3ncccc23)o1 | -0.963 |
| CCOC(=O)C1CCN(S(=O)(=O)c2cc(F)ccc2OC)CC1 | -0.346 |
| Cc1ccc(C(=O)N/C(=C\c2ccco2)C(=O)NC2CCS(=O)(=O)C2)cc1 (configuration not stated) | 0.484 |
| CN(C)c1ccc(/C=C/C(=O)c2ccc(C(C)(C)C)cc2)cc1[N+](=O)[O-] | -0.617 |
| COc1ccc(-c2nc3cnccn3c2NC(C)(C)CC(C)(C)C)cc1O | -0.227 |
| COCc1c(N)c(C)nc(Cl)c1C#N | 0.228 |
| Cc1ccc2nc(COc3ccc(N(C)S(=O)(=O)c4ccccc4)cc3)cc(=O)n2c1 | 0.648 |
| Cc1[nH]n(-c2cccc(Cl)c2)c(=O)c1/C=N/n1c(C)nc2ccccc2c1=O | 0.302 |
| CCOC(=O)N1CCN(C(=O)c2ccccc2N(Cc2ccccc2)S(=O)(=O)c2ccc(OC)cc2)CC1 | 2.44 |
| Fc1ccc2[nH]c3c(N4CCN(Cc5ccc6c(c5)OCO6)CC4)ncnc3c2c1 | -3.14 (active) |
| Nc1ncnc(Nc2cccc(Cl)c2Cl)n1 | -0.357 |
| CN(C)CCCN(Cc1cc2cc3c(cc2[nH]c1=O)OCCO3)C(=O)NC1CCCCC1 | 0.033 |
| CC12CN(Cc3ccccc3)CC(C)(CN(Cc3ccccc3)C1)C2=NO | -3.21 (active) |
| NC(=O)C1CCN(C(=O)COc2cccc3cccnc23)CC1 | 0.124 |
| CCN1CCC2(CCN(Cc3cn[nH]c3-c3ccc(OC)c(F)c3)C2)C1 (configuration not stated) | 0.101 |
| CCCc1ccc(OCC(=O)NNC(=S)NC(=O)c2ccco2)cc1 | 4.19 (active) |
| Cc1ccc(N(C(=O)c2ccc(S(=O)(=O)N(C)C)cc2)C2C=CS(=O)(=O)C2)cc1 (configuration not stated) | -0.406 |

| Compound | B-score |
| --- | --- |
| Cc1ccc(C(=O)OC2CCCN(C)C2)cc1 (configuration not stated) | 0.17 |
| COc1ccc(CCNC(=O)COC(=O)Cc2cc(OC)c(OC)c(OC)c2)cc1 | 0.986 |
| Cc1cc(-c2csc(N)n2)c(C)n1Cc1ccccc1 | -1.12 |
| COc1cccc(CC(=O)N2CCCC(CCC(=O)N3CCN(c4ccccn4)CC3)C2)c1 (configuration not stated) | 0.339 |
| CCCOc1ccc(C(=O)NCCc2ccccc2)cc1 | 0.056 |
| Oc1ccccc1/C=N/n1c(-c2cccs2)n[nH]c1=S | 0.503 |
| Cc1ccc(-n2[nH]c(C)c(/C=N/N3C(=O)c4cccc5cccc(c45)C3=O)c2=O)cc1 | 3.89 (active) |
| O=c1c2cc3c(=O)n(CC4CCCO4)c(=O)c3cc2c(=O)n1CC1CCCO1 (configuration not stated) | 1.28 |
| O=C(N/N=C/c1ccc(OCC2COCCO2)cc1)c1ccc(Br)cc1 (configuration not stated) | 0.0877 |
| Fc1ccc2[nH]c3c(N4CCSCC4)ncnc3c2c1 | -5.22 (active) |
| Cc1cccc(N2CCN(C(c3ccc(N(C)C)cc3)c3nnnn3C(C)(C)C)CC2)c1C (configuration not stated) | -2.94 (active) |
| [O-][n+]1c2c(nn1-c1ccc(Cl)c(Cl)c1)-c1nonc1CC2 | -0.675 |
| Cc1ccccc1N1CCN(CCCOc2ccc3c(C)cc(=O)oc3c2)CC1 | -4.08 (active) |
| O=C(Nc1ccccc1)N1CCN(Cc2ccccc2)CC1 | -0.796 |
| O=C(Nc1cccnc1)c1ccc(Cl)c([N+](=O)[O-])c1 | 0.478 |
| Cc1nnnn1/C(=C\c1ccccc1)C(=O)OCC(=O)N1CC2(C)CC1CC(C)(C)C2 (configuration not stated) | -5.08 (active) |
| CCc1cc2c(=O)c(-c3ccc(F)cc3)c(C(F)(F)F)oc2cc1OCC(=O)O | -0.413 |
| CC(Sc1nnnn1C1CCCCC1)C(=O)O (configuration not stated) | 0.253 |
| COC(=O)CNc1nc(Cl)nc(N2CCC(C)CC2)n1 | -0.416 |
| CCOC(=O)Cc1csc(NC(=O)CSc2nc(C)cc(=O)[nH]2)n1 | -0.406 |
| CCS(=O)(=O)c1ccc(C(=O)NC)c(Cl)c1Cl | 0.613 |
| CCOC(=O)CSc1nc2c(sc(=S)n2CCc2ccccc2)c(=O)n1Cc1ccco1 | 0.0111 |
| c1ccc(-n2nnnc2-c2cccnc2)cc1 | 0.982 |
| COc1ccc([N+](=O)[O-])cc1N(CC(O)CN(CC(C)C)CC(C)C)S(=O)(=O)c1ccc(C)cc1 (configuration not stated) | -3.76 (active) |
| CC(=O)NC(Cc1ccc(F)c(F)c1)C(=O)NC1CCN(C(=O)c2ccc(C)cc2)CC1 (configuration not stated) | -0.484 |

| Compound | B-score |
| --- | --- |
| CNC(=O)C(=O)N/N=C/c1ccccn1 | 1.14 |
| O=C(/C=C/c1ccc(N2CCOCC2)cc1)c1ccccc1 | -3.77 (active) |
| Cc1cc(/C=N/NC(=O)c2cccnc2)c(C)n1CC(C)C | 1.51 |
| CN(CC(=O)Nc1ccc(N2CCOCC2)cc1)CC(=O)Nc1ccccc1[N+](=O)[O-] | -0.00205 |
| O=C(Nc1ccccc1Cl)/C(Cl)=C(\Cl)S(=O)c1ccccc1 (configuration not stated) | -4.2 (active) |
| COc1ccc(C)cc1NC(=O)c1[nH]c(C)c(C(C)=O)c1C | -0.381 |
| N#Cc1c(-c2ccc(Cl)cc2)c2c([nH]c1=S)CCCC2 | -0.344 |
| CC(Nc1nc(N2CCOCC2)nc2ccccc12)c1ccccc1 (configuration not stated) | -0.474 |
| Oc1ccc2ccccc2c1N=Nc1nccs1 | 2.22 (active) |
| CCOC(=O)c1ccc(-c2ccc(C(=O)Nc3cccnc3)o2)cc1 | 0.149 |
| Cc1cc(=O)[nH]c2nnnn12 | -0.253 |
| C/C(=N\N1CCN(Cc2ccc(C)cc2)CC1)c1ccco1 | -0.228 |
| Cc1nc(-c2ccccc2)sc1C(=O)/C=C/N(C)C | 0.143 |
| CS(=O)(=O)N(CC(=O)N/N=C/c1ccccn1)c1ccc(Oc2ccccc2)cc1 | -0.000176 |
| Cc1ccc2nc3n(c(=O)c2c1)CCC3 | 0.127 |
| Cc1cc(C)cc(NC(=O)COC(=O)c2cc(C)oc2C)c1 | 0.675 |
| Cc1ccc2c(=O)oc(N(C)C)nc2c1 | 2.36 (active) |
| O=C(O)c1ccc2c(c1)C(=O)N(c1ccc(/C=C/C(=O)c3ccccc3)cc1)C2=O | -2.93 (active) |
| O=C(c1ccc2c(c1)C(=O)N(c1ccc(Cl)cc1)C2=O)N1CCN(c2ccccn2)CC1 | 0.202 |
| CC1(C)C=C2[C@H]3CC[C@@H]4[C@@]5(C)CCC(=O)C(C)(C)[C@@H]5CC[C@@]4(C)[C@]3(C)CC[C@@]2(C(=O)O)CC1 | 3.78 (active) |
| COc1cccc(C2Nc3cccc4cccc(c34)N2)c1 | -0.051 |
| COc1ccc(N2CCN(C(=O)C3CCN(S(=O)(=O)c4ccc(C)cc4)CC3)CC2)cc1 | 0.00237 |
| Cc1nn(CC(=O)Nc2ccc3c(c2)OCO3)c(C)c1[N+](=O)[O-] | 0.634 |
| CN(C)c1nc(-c2cccnc2)nc(-c2ccc(Cl)cc2)c1C#N | -1.03 |
| C=CCn1c(-c2sc(-c3ccccc3)nc2C)n[nH]c1=S | -0.143 |

| Compound | B-score |
| --- | --- |
| CCN(CC)S(=O)(=O)c1ccc(Cl)c(NC(=O)c2ccncc2)c1 | -0.305 |
| O=C(CCS(=O)(=O)Cc1ccccc1)Nc1ccc2c(c1)OCCO2 | 0.0737 |
| CCOC(=O)c1ccc(N2C(=O)CC(N3CCN(C(=O)c4ccccc4)CC3)C2=O)cc1 (configuration not stated) | -0.67 |
| COC(=O)COc1cccc2c(=O)n(CC(=O)NCCc3ccc(OC)c(OC)c3)ccc12 | -0.562 |
| CCCCCCCNc1nc(Cl)nc(NCCO)n1 | -0.271 |
| O=C(Nc1ccccc1F)c1ccccc1-c1ccc(C(F)(F)F)cc1 | 0.0696 |
| Cc1ccc(C2C3=C(Nc4[nH]n(-c5ccccc5)c(=O)c42)c2ccccc2C3=O)cc1 (configuration not stated) | -2.43 |
| COc1ccccc1/C=C/CN1CCC(CO)(Cc2ccccc2)CC1 | -2.4 (active) |
| CCOC(=O)Cc1csc(NC(=O)CSc2nnc(-c3cccnc3)n2Cc2ccco2)n1 | 0.0388 |
| O=C1c2cccc3c([N+](=O)[O-])ccc(c23)C(=O)N1CC1CCCO1 (configuration not stated) | -2.58 (active) |
| Cc1ccc(N2C(=O)CC(Nc3cccc4ccccc34)C2=O)cc1 (configuration not stated) | -0.14 |
| CN(C)/C=C(/C(=O)c1ccc(Cl)c(Cl)c1)c1nnnn1-c1ccccc1 | -2.28 (active) |
| CCN(CC)CC1(O)CCN(C(=O)c2ccc(Cl)c(Cl)c2)CC1 | 0.898 |
| CCCCc1nc(NCc2ccccc2)c(C#N)c2c1CCCC2 | 0.19 |
| O=C(CN1C(=O)NC2(CCCC2)C1=O)NCC1CCCO1 (configuration not stated) | 0.00667 |
| COc1ccc(/C=N/NC(=O)C(C)N(c2ccc(OC)cc2)S(C)(=O)=O)cc1 (configuration not stated) | -0.0127 |
| Cc1nc2ccccc2cc1C(=O)N/N=C/c1ccc([N+](=O)[O-])cc1 | -0.145 |
| CCOC(=O)c1c(NC(=O)CCl)sc(C(=O)N(CC)CC)c1C | 1.96 (active) |
| Cc1ccc(C(NC(=O)N2CCCC2)C(Cl)(Cl)Cl)cc1F (configuration not stated) | 0.515 |
| Cc1cccc2cc(CN(Cc3nnnn3Cc3ccccc3)C3CCCC3)c(=O)[nH]c12 | -4.07 (active) |
| COc1cc(NC(=O)COc2ccccc2Cl)ccc1NC(=O)C(C)C | -0.0152 |
| CCCN(Cc1cc2cccc(C)c2[nH]c1=O)S(C)(=O)=O | -0.178 |
